According to PubChem BioAssay (Tox21):
Several values for one entry are separate records, joined by “and”; a condition that tells them apart may be missing. Identical values can stand only once. Some compounds were tested as several samples or in several runs, with calls that do not always agree. Activity calls are given as the source filed them. Unless noted, calls follow the shape of the dose curve; as a rule, active = well fitted curve in the direction sought with a large enough effect in the repeat runs; inconclusive = weak or mixed curves; inactive = no such curve, though single readings can be large; an effect the other way counts as inactive or inconclusive.

What was measured:
[1] = qHTS assay to identify small molecule antagonists of the glucocorticoid receptor (GR) signaling pathway - cell viability counter screen (AID 720693); also: nearly all actives have a fitted effect of over 55% in size
[2] = qHTS assay for identifying genotoxic compounds that show differential cytotoxicity against isogenic chicken DT40 cell lines with known DNA damage response pathways - wild type cell line (AID 743012); also: nearly all actives have a fitted effect of over 60% in size; also: potency is read from the fitted curve at half-maximal effect
How it was run: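 Wild-type DT40 cells (300/well) exposed to compounds for 40 hours at 37 C/5% CO2. Viability read by CellTiter-Glo luminescence after 30 min at room temperature.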

[3] = qHTS assay for identifying genotoxic compounds that show differential cytotoxicity against isogenic chicken DT40 cell lines with known DNA damage response pathways - Rev3 mutant cell line (AID 743014); also: nearly all actives have a fitted effect of over 55% in size; also: potency is read from the fitted curve at half-maximal effect
[4] = qHTS assay for identifying genotoxic compounds that show differential cytotoxicity against isogenic chicken DT40 cell lines with known DNA damage response pathways - Rad54/Ku70 mutant cell line (AID 743015); also: nearly all actives have a fitted effect of over 60% in size; also: potency is read from the fitted curve at half-maximal effect
[5] = qHTS assay to identify small molecule antagonists of the androgen receptor (AR) signaling pathway - cell viability counter screen (AID 743033; also: nearly all actives have a fitted effect of over 45% in size)
[6] = qHTS assay to identify small molecule antagonists of the androgen receptor (AR) signaling pathway using the MDA cell line - cell viability counter screen (AID 743041; also: nearly all actives have a fitted effect of over 45% in size)
How it was run: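 Cells were plated at 3,000 per well and left 5 h. Compounds in DMSO were then pinned in, followed by R1881. After 16 h at 37C, CellTiter-Fluor fluorescence gave viability.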

[7] = qHTS assay to identify small molecule antagonists of the thyroid receptor (TR) signaling pathway - cell viability counter screen (AID 743064); also: nearly all actives have a fitted effect of over 50% in size; also: potency is read from the fitted curve at half-maximal effect
How it was run: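 Viability of T3-stimulated (1 nM final) GH3.TRE-Luc cells is measured by CellTiter-Fluor fluorescence after 23.5 h compound exposure at 37 °C plus 30 min reagent incubation.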

[8] = target: Estrogen receptor (Homo sapiens) (UniProt P03372); test: qHTS assay to identify small molecule antagonists of the estrogen receptor alpha (ER-alpha) signaling pathway (AID 743069; active = well fitted curve in the direction sought with a large enough effect in the signal ratio in the repeat runs, not every such curve was filed as active; inconclusive = weak or mixed curves, or effect the other way; inactive = no such curve, though single readings can be large or run the other way; the % refers to the signal ratio; also: potency is read from the fitted curve at half-maximal effect)
Sequence of Estrogen receptor (Homo sapiens) (P03372 whole entry, looked up): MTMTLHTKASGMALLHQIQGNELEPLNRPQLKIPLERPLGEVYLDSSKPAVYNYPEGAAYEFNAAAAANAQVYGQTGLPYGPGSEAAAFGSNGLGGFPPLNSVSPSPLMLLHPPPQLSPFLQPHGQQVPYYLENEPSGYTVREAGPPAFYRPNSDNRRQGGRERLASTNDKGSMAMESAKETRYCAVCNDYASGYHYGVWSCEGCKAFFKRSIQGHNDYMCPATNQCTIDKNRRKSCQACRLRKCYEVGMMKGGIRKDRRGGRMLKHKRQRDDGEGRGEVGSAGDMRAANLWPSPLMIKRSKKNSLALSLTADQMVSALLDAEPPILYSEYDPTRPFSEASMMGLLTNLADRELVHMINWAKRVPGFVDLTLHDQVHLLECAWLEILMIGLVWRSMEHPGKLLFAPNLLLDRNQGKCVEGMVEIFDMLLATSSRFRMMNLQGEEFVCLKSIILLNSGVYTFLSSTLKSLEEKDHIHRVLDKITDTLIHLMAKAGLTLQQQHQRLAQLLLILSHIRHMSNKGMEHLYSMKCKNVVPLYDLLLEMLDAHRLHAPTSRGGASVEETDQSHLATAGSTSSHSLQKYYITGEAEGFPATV
How it was run: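 ER-alpha-UAS-bla GripTite HEK293 line; 2% charcoal-stripped FBS overnight; plated, 4 hr 37C/5% CO2; cpd in DMSO + 17beta-estradiol, 18 hr 37C; LiveBLAzer B/G FRET substrate 2 hr RT; fluorescence intensity.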

[9] = qHTS assay to identify small molecule antagonists of the estrogen receptor alpha (ER-alpha) signaling pathway - cell viability counter screen (AID 743074; calls by dose curve;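 also: HEK293 cells carrying ER-alpha-UAS-bla reporter stimulated with 17beta-estradiol; nearly all actives have a fitted effect of over 45% in size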)
[10] = target: Estrogen receptor (Homo sapiens) (UniProt P03372); test: qHTS assay to identify small molecule agonists of the estrogen receptor alpha (ER-alpha) signaling pathway (AID 743075; calls by dose curve;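 also: HEK293 GripTite cells with ER-alpha and UAS-driven beta-lactamase reporter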; also: potency is read from the fitted curve at half-maximal effect)
[11] = target: Estrogen receptor (Homo sapiens) (UniProt P03372); test: qHTS assay to identify small molecule agonists of the estrogen receptor alpha (ER-alpha) signaling pathway using the BG1 cell line (AID 743079); also: nearly all actives have a fitted effect of over 20% in size; also: potency is read from the fitted curve at half-maximal effect
[12] = qHTS assay to identify small molecule antagonists of the estrogen receptor alpha (ER-alpha) signaling pathway using the BG1 cell line (AID 743080; calls by dose curve;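 also: BG1 cells stimulated with 17beta-estradiol alongside compound; series mostly up to about 70 µM; nearly all actives have a fitted effect of over 25% in size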)
How it was run: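 Readout is ONE-Glo luminescence, taken 30 min at room temperature after reagent addition, preceded by a CellTiter-Fluor viability read; BG1-Luc-4E2 cells had received compound and 17beta-estradiol for 21.5 h at 37 C.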

[13] = qHTS assay to identify small molecule antagonists of the estrogen receptor alpha (ER-alpha) signaling pathway using the BG1 cell line - cell viability counter screen (AID 743081);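 also: compound given together with 17beta-estradiol as the ER stimulus; series mostly up to about 70 µM; nearly all actives have a fitted effect of over 45% in size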
Aromatase (Homo sapiens) = Aromatase (Homo sapiens) (UniProt P11511); test: qHTS assay to identify aromatase inhibitors (AID 743083); also: series mostly up to about 70 µM; nearly all actives have a fitted effect of over 55% in size
Sequence of Aromatase (Homo sapiens) (P11511 whole entry, looked up): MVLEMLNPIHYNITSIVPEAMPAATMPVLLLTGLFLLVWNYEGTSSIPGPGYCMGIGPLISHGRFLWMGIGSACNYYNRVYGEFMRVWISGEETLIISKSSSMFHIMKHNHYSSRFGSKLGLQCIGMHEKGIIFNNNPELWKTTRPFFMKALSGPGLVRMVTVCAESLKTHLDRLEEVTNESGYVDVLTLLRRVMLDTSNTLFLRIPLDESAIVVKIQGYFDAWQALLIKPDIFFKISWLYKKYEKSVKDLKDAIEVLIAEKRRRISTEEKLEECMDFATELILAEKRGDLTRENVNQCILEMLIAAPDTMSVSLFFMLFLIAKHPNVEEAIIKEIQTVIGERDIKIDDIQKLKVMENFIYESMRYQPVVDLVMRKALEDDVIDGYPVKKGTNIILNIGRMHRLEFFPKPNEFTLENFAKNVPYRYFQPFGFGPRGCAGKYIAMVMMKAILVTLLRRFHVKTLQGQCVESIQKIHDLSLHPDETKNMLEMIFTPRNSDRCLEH

[14] = test system: thyroid hormone receptor (rat, GH3 cells); test: qHTS assay to identify small molecule agonists of the thyroid receptor (TR) signaling pathway (AID 743066; calls by dose curve)
[15] = qHTS assay to identify small molecule antagonists of the thyroid receptor (TR) signaling pathway (AID 743065); also: series mostly up to about 70 µM; nearly all actives have a fitted effect of over 55% in size
How it was run: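 Antagonism measured as loss of luciferase signal in GH3 cells stably carrying a TRE-luciferase reporter, co-treated with compound and T3 (1 nM final) for 23.5 h at 37 C. Viability was read in the same well by CellTiter-Fluor.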

[16] = target: Androgen receptor (Homo sapiens) (UniProt P10275); test: qHTS assay to identify small molecule antagonists of the androgen receptor (AR) signaling pathway (AID 743035; active = well fitted inhibition curve with a large enough effect in the signal ratio in the repeat runs, not every such curve was filed as active; inconclusive = weak or mixed curves, or effect the other way; inactive = no such curve, though single readings can be large or run the other way; the % refers to the signal ratio)
Sequence of Androgen receptor (Homo sapiens) (P10275 whole entry, looked up): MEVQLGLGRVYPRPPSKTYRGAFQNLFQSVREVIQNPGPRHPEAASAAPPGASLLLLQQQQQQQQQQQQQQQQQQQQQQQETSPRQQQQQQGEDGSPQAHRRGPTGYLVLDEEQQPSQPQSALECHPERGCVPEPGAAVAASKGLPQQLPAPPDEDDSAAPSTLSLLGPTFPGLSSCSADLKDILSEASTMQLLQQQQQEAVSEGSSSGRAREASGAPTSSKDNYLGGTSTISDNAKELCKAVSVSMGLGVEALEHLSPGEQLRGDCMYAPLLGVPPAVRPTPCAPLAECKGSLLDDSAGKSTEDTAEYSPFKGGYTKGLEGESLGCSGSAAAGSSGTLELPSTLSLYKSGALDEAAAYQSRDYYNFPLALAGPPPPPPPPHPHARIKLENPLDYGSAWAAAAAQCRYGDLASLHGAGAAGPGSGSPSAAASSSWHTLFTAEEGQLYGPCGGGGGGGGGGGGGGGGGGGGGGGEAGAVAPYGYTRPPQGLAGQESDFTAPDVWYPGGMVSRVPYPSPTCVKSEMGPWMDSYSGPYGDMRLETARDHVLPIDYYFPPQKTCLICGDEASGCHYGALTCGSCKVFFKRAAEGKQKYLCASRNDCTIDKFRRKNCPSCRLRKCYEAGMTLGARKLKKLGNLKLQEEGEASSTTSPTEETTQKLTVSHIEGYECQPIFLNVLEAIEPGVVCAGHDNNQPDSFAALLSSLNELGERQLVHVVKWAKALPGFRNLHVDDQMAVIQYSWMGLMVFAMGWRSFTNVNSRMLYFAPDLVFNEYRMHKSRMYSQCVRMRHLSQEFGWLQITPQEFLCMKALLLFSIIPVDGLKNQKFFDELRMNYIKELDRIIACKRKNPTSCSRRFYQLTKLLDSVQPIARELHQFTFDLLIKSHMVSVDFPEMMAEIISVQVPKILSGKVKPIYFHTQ
How it was run: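 HEK293 cells stably carrying UAS-beta-lactamase reporter, 2,000/well, given compounds plus R1881 agonist and incubated 16 h at 37C. LiveBLAzer B/G FRET substrate then added for 2 h at room temperature before fluorescence reading.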

[17] = target: Androgen receptor (Homo sapiens) (UniProt P10275); test: qHTS assay to identify small molecule agonists of the androgen receptor (AR) signaling pathway (AID 743036; active = well fitted activation curve with a large enough effect in the signal ratio in the repeat runs, with a control signal flat, not every such curve was filed as active; inconclusive = weak or mixed curves, or effect the other way; inactive = no such curve, though single readings can be large or run the other way; the % refers to the signal ratio)
How it was run: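 Screening used 2,000 AR-bla HEK293 cells per well, treated 16 h at 37C with test compounds in DMSO alongside positive and DMSO-only controls; beta-lactamase activity was then read by LiveBLAzer B/G FRET fluorescence after 2 h at room temperature.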

[18] = target: Androgen receptor (Homo sapiens) (UniProt P10275); test: qHTS assay to identify small molecule agonists of the androgen receptor (AR) signaling pathway using the MDA cell line (AID 743040; also: nearly all actives have a fitted effect of over 20% in size)
How it was run: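 Cells plated, 5 h at 37C/0% CO2; compound or DMSO pinned; 16 h at 37C; ONE-Glo added; luminescence measured after 30 min at room temperature. Reporter line: MDA-kb2 with MMTV-luciferase responsive to AR and GR.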

[19] = target: Androgen receptor (Homo sapiens) (UniProt P10275); test: qHTS assay to identify small molecule antagonists of the androgen receptor (AR) signaling pathway using the MDA cell line (AID 743042; also: nearly all actives have a fitted effect of over 55% in size)
How it was run: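 Antagonist mode: compounds plus R1881 agonist added to MDA-kb2 AR-luc cells, incubated 16 h at 37C. Luciferase reporter luminescence quantified, with multiplexed CellTiter-Fluor readout for cell viability.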

Measured: Potency

O=C1O[C@H](CO)[C@@H](O)[C@H](O)[C@H]1O
inactive: [1] | [2] | [3] | [4] | [5] | [6] | [7] | [8] | [9] | [10] | [11] | [12] | [13] | Aromatase (Homo sapiens)

OCC#CCO
inactive: [1] | [5] | [6] | [7] | [14] | [13] | Aromatase (Homo sapiens)
inactive and 48.6 µM (active): [4]
inactive and 54.5 µM (active): [2] | [3]

O=S(=O)(O)CCS
inactive: [1] | [2] | [3] | [4] | [5] | [6] | [7] | [15] | [14] | [8] | [9] | [10] | [11] | [12] | [13] | Aromatase (Homo sapiens)

CC1(C)O[C@@H]2C[C@H]3[C@@H]4C[C@H](F)C5=CC(=O)CC[C@]5(C)[C@H]4[C@@H](O)C[C@]3(C)[C@]2(C(=O)CO)O1
inactive: [1] | [2] | [3] | [4] | [5] | [6] | [7] | [15] | [14] | [9] | [11] | [13] | Aromatase (Homo sapiens)

CCCCOCCO
inactive: [1] | [2] | [3] | [4] | [5] | [6] | [7] | [15] | [14] | [8] | [9] | [10] | [11] | [12] | [13] | Aromatase (Homo sapiens)

C=CC(=O)OCCCCCCCC(C)C
inactive: [1] | [5] | [16] | [17] | [18] | [6] | [19] | [7] | [15] | [14] | [8] | [9] | [10] | [11] | [12] | [13] | Aromatase (Homo sapiens)
inactive and 27.3 µM (active): [4]
inactive and 54.4 µM (active): [3]
inactive and 48.5 µM (active): [2]

CCCCCCCCC
inactive: [1] | [2] | [3] | [4] | [5] | [6] | [7] | [15] | [14] | [8] | [9] | [10] | [11] | [12] | [13] | Aromatase (Homo sapiens)

C[C@@H]1O[C@@H](OC[C@H]2O[C@@H](Oc3c(-c4ccc(O)c(O)c4)oc4cc(O)cc(O)c4c3=O)[C@H](O)[C@@H](O)[C@@H]2O)[C@H](O)[C@H](O)[C@H]1O
inactive: [1] | [2] | [3] | [4] | [16] | [17] | [18] | [6] | [19] | [15] | [14] | [9] | [13] | Aromatase (Homo sapiens)

C=C(C)C(=O)OCC(CC)(COC(=O)C(=C)C)COC(=O)C(=C)C
inactive: [1] | [2] | [5] | [6] | [7] | [15] | [14] | [13] | Aromatase (Homo sapiens)

C=C(C)C(=O)OCCCCCCCCCCCC
inactive: [1] | [3] | [4] | [5] | [6] | [7] | [15] | [14] | [8] | [9] | [10] | [11] | [12] | [13] | Aromatase (Homo sapiens)

Nc1nc2ncc(CNc3ccc(C(=O)N[C@@H](CCC(=O)O)C(=O)O)cc3)nc2c(=O)[nH]1
inactive: [1] | [2] | [3] | [4] | [16] | [17] | [18] | [6] | [19] | [9] | [13] | Aromatase (Homo sapiens)

CC(C)(C)C(=O)C1C(=O)c2ccccc2C1=O
inactive: [1] | [5] | [14] | [9] | [10] | Aromatase (Homo sapiens)
inactive and 13.7 µM (active): [3]
active: [2] 60.5 µM and 12.2 µM | [4] 13.7 µM | [7] 67.9 µM | [8] 54.4 µM [inconclusive] and 54.9 µM [inconclusive]

CCOC(=O)C1OC1c1ccccc1 (stereo not drawn)
inactive: [1] | [2] | [3] | [4] | [5] | [6] | [14] | [9] | [13] | Aromatase (Homo sapiens)

CC[Si](OC(C)=O)(OC(C)=O)OC(C)=O
inactive: [1] | [3] | [4] | [5] | [6] | [7] | [15] | [14] | [8] | [9] | [10] | [11] | [12] | [13] | Aromatase (Homo sapiens)

Oc1ccc(OCc2ccccc2)cc1
inactive: [1] | [5] | [17] | [18] | [6] | [19] | [8] | [9] | [13] | Aromatase (Homo sapiens)
active: [3] 2.85 µM and 5.33 µM | [4] 4.52 µM and 11.9 µM | [7] 9.02 µM | [10] 11.4 µM [activator] and 53.8 µM [inconclusive] | [11] 8.04 µM and 9.48 µM

CCCCCC/C=C/CCCCCCCC(=O)O
30.7 µM (active) and inactive: [11]
inactive: [1] | [2] | [3] | [4] | [6] | [8] | [9] | [10] | [12] | [13] | Aromatase (Homo sapiens)

CC(C)Cc1ccccc1
inactive: [1] | [2] | [3] | [4] | [6] | [7] | [15] | [14] | [8] | [9] | [10] | [11] | [12] | [13] | Aromatase (Homo sapiens)
